Mtb UGM inh: M. tuberculosis UGM enzyme inhibitors, primary screen, biochemical, fluorescence polarization, single point; UDP-galactopyranose mutase (Mycobacterium tuberculosis (strain ATCC 25618 / H37Rv)), …; purified UGM, fluorescence polarization probe displacement; inhibition, % at 10 µM; actives 0.06% (n = 320,000); AID 504406, 2011; in the data active means inhibition above about 10%, passing the limit was not always enough
Mtb hypoxia inh: PubChem AID 1159583 | M. tuberculosis hypoxia-regulated fluorescent reporter, fluorescence | actives 0.1% (n = 300,000) | fluorescence inhibition, % (concentration not given with the values); in the data active means fluorescence inhibition mostly above about 23%, no sharp cut-off; inactive means mostly below about 17%
FadD28 binding: inhibitors of FadD28 bisubstrate probe binding, primary screen, biochemical, fluorescence polarization, single point; Mycobacterium tuberculosis FadD28 fatty-acid-AMP ligase; inhibition, % at 12.5 µM; actives 0.22% (n = 360,000); AID 588549, 2011; in the data active means inhibition above about 8.5%, passing the limit was not always enough
FBA Mtb inh: Mtb FBA enzyme inhibitors, primary screen, biochemical, fluorescence, strain H37Rv; Fructose-bisphosphate aldolase (Mycobacterium tuberculosis (strain ATCC 25618 / H37Rv)), …; purified M. tuberculosis FBA, fluorescence read-out; inhibition, % at 1 µM; actives 2.3% (n = 360,000)
GDH-TPI counter-1: GDH-TPI coupling enzyme inhibitors, primary screen, artefact control for M. tuberculosis FBA inhibitor project, biochemical, absorbance, full deck; GDH-TPI coupled enzyme counterscreen, NADH absorbance; inhibition, % at 4.8 µM; actives 1.2% (n = 360,000); in the data active means inhibition above about 30%
Rv3671c inh: Rv3671c serine protease inhibitors, primary screen, biochemical, fluorescence polarization, M. tuberculosis H37Rv; actives 0.048% (n = 320,000); inhibition, % at 5.96 µM; P9WHR9; in the data active means inhibition above about 38%;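 further: extracellular domain of Rv3671c used as enzyme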
Target sequence (P9WHR9 whole entry, looked up, the tested form may be a part): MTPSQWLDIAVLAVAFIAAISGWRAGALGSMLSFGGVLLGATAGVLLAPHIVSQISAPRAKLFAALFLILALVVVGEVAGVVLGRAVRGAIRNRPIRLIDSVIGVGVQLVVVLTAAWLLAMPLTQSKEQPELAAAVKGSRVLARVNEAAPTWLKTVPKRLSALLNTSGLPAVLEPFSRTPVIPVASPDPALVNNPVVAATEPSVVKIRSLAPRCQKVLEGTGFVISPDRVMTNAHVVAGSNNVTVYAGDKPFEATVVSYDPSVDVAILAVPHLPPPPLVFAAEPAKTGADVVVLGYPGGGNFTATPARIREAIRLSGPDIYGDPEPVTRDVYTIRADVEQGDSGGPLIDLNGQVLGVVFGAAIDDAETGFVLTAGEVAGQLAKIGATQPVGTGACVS
Mtb FBA inh conf: M. tuberculosis aldolase blockers, biochemical, fluorescence, strain H37Rv, confirmation. shares compounds with FBA Mtb inh. purified M. tuberculosis FBA, fluorescence read-out. inhibition, % at 1 µM. actives 78% (n = 5,600). AID 651616, 2012
GDH-TPI counter-2: GDH-TPI coupling enzyme inhibitors, artefact control for M. tuberculosis FBA inhibitor project, biochemical, fluorescence, high throughput; GDH-TPI coupled enzyme counterscreen; shares compounds with FBA Mtb inh; inhibition, % at 1 µM; actives 81% (n = 5,600); in the data active means inhibition above about 10%
GDH-TPI dose: GDH-TPI coupling enzyme inhibitors, dose response, artefact control for M. tuberculosis FBA inhibitor project, biochemical, fluorescence, IC50 | shares compounds with FBA Mtb inh | AID 652145, 2013 | actives 79% (n = 170) | GDH-TPI coupled enzyme assay, artifact counterscreen | IC50, µM; call rule not given here
Large screens that a line does not name were inactive (follow-up assays come after a bar, where shown). In the library only some 3.5% were active in any assay of this set; here they are far more common. Unless noted, no stated cut-off is given here; in the data, active means inhibition above about 27%; inactive means the rest.

C=CCNC(=O)CSc1ncc2c(n1)-c1c(csc1SC)CC2	FBA Mtb inh 99.2 | Mtb FBA inh conf 82.0 | GDH-TPI counter-2 59.0
O=C(CC=NOCc1c(Cl)cccc1Cl)Oc1ccc(Cl)cc1Cl	none (no result: Mtb UGM inh, FadD28 binding, FBA Mtb inh, GDH-TPI counter-1, Rv3671c inh)
N#Cc1ccc(-c2ccc(OCC(=O)NCC(=O)Nc3ccc(F)c(F)c3F)cc2)cc1	FBA Mtb inh 30 | Mtb FBA inh conf active | GDH-TPI counter-2 active
C#CCOCCOCCOCCNc1nc(N2CCOCC2)nc(N2CCN(C(=O)C(CC(N)=O)n3cc(C(N)C(C)C)nn3)CC2)n1 (centres undefined)	none (no result: Mtb UGM inh, FadD28 binding, FBA Mtb inh, GDH-TPI counter-1, Rv3671c inh)
O=C(CN1C(=O)C2C3C=CC(C3)C2C1=O)Nc1ccc(F)cc1 (centres undefined)	none
Cc1ccc(S(=O)(=O)c2c(N)n(CCC(C)C)c3nc4ccccc4nc23)cc1	FBA Mtb inh 45.6 | Mtb FBA inh conf 107.3 | GDH-TPI counter-2 80.3
Cc1ccc(-c2cc(C(=O)NCc3ccccn3)c3ccccc3n2)cc1	FBA Mtb inh 28.0 | Mtb FBA inh conf 122.9 | GDH-TPI counter-2 115.8
CC1(C2CC2)NC(=O)N(CC(=O)Nc2ccccc2-c2ccccc2)C1=O (centres undefined)	none
O=C1c2nc3cc(-c4ccco4)[nH]n3c(=O)c2CN1Cc1ccccc1	FBA Mtb inh 97 | Mtb FBA inh conf 104 | GDH-TPI counter-2 67
COc1cc2sc(-c3ccc(S(C)(=O)=O)cc3)c(C(=O)NCc3ccc(C)o3)c2cc1OC	FBA Mtb inh 37.2 | Mtb FBA inh conf 99.5 | GDH-TPI counter-2 83.3
N#C/C(=C(/O)c1ccc(Br)s1)c1nc2ccccc2[nH]1	none
O=C(NC1CC1)C1=CC(c2ccccc2)CC(OCc2ccc(CO)cc2)O1 (centres undefined)	none (no result: Mtb UGM inh, FadD28 binding, FBA Mtb inh, GDH-TPI counter-1, Rv3671c inh)
Nc1nc(-c2ccc(-c3ccccc3)cc2)cs1	FBA Mtb inh 33.2 | Mtb FBA inh conf active | GDH-TPI counter-2 active
Cn1c(=O)n(Cc2ccccc2)c(=O)c2c1nc1n2CCCN1C1CCCCC1	none
CCc1c(C)nc2ncnn2c1N1CCCC(C(=O)Nc2cc(F)ccc2C)C1 (centres undefined)	FBA Mtb inh 28 (no result: Mtb hypoxia inh) | Mtb FBA inh conf inactive | GDH-TPI counter-2 inactive
CN(C)C(=O)C[n+]1ccc(C=NO)cc1	none (no result: Mtb UGM inh, FadD28 binding, FBA Mtb inh, GDH-TPI counter-1, Rv3671c inh)
COc1ccccc1N1CCN(CC(=O)c2ccc3ccn(C(C)=O)c3c2)CC1	none (no result: Mtb hypoxia inh)
Nc1c(S(=O)(=O)c2ccccc2)c2nc3ccccc3nc2n1CCN1CCOCC1	FBA Mtb inh 46.8 | Mtb FBA inh conf 70.0 | GDH-TPI counter-2 55.0
C(=C\c1nccc2c1[nH]c1ccccc12)/c1ccccc1	FBA Mtb inh 91 (no result: Mtb hypoxia inh) | Mtb FBA inh conf inactive | GDH-TPI counter-2 inactive | GDH-TPI dose 1.1
CCCOc1ccc(S(=O)(=O)N2CCOCC2)cc1[N+](=O)[O-]	FBA Mtb inh 34 | Mtb FBA inh conf 72 | GDH-TPI counter-2 63
CCN(CC)c1ccc2cc(/C(N)=N/NC(=O)c3cccs3)c(=O)oc2c1	none (no result: Mtb hypoxia inh, FadD28 binding, FBA Mtb inh, GDH-TPI counter-1)
N#Cc1c(NC2CCCCC2)nc(-c2ccco2)c2c1CCCC2	none (no result: Mtb hypoxia inh)
O=C(NNC(=O)c1cc(Cl)ccc1O)c1ccc(NS(=O)(=O)c2cccs2)cc1	FBA Mtb inh 29 | Mtb FBA inh conf active | GDH-TPI counter-2 active
Fc1ccc(-c2nc(-c3cccs3)no2)cc1	none
Nc1ccc(O)c(-c2nc3ccccc3s2)c1	none (no result: Mtb hypoxia inh)
CCN(CC)c1ccc(C=Nn2c(C)cc(C)cc2=O)cc1	none (no result: Mtb UGM inh, FadD28 binding, FBA Mtb inh, GDH-TPI counter-1, Rv3671c inh)
COC(=O)NN=C(C)c1ccc(OC(F)F)cc1	none (no result: Mtb UGM inh, FadD28 binding, FBA Mtb inh, GDH-TPI counter-1, Rv3671c inh)
COc1ccccc1-c1c(C)oc2cc(OC(=O)c3ccco3)ccc2c1=O	FBA Mtb inh 36.0 | Mtb FBA inh conf inactive | GDH-TPI counter-2 inactive | GDH-TPI dose 4.51

Source: PubChem
